# Only some compounds are listed: those with a hit (about 3.5% of all), similar ones and a draw of the others.
# Anthrax LF prot = anthrax lethal factor protease inhibition. multiplex microsphere protease cleavage assay, LF. hit rate 0.12% among 360,000. AID 588501. inhibition, % at 10 µM. P15917; also: plate controls were buffer without enzyme for full effect and enzyme alone for no effect
# Autofluor counter = compound fluorescence in toxin protease inhibitor counterscreen; AID 624483; compound autofluorescence counterscreen, microsphere flow cytometry; active compounds read high; hit rate 3.1% among 360,000; fluorescence intensity (test concentration not listed); in the data active = fluorescence intensity above about 16000; inconclusive = no clear call, values can overlap the other calls
# BoNT-F LC inh = inhibitors of Botulinum neurotoxin F light chain protease; Multiplex microsphere protease cleavage assay, flow cytometry; hit rate 0.22% among 360,000; inhibition, % at 10 µM; in the data active = inhibition above about 35%, passing the limit was not always enough; inconclusive = no clear call, values can overlap the other calls; also: plate controls were buffer without enzyme for full effect and enzyme alone for no effect
# BoNT-A LC inh2 = blocks Botulinum neurotoxin A light chain protease; inhibition, % at 10 µM; AID 588499; multiplex microsphere protease substrate cleavage, flow cytometry; hit rate 0.17% among 360,000; also: plate controls were buffer without enzyme for full effect and enzyme alone for no effect
# * hit, by the source's call; ? = inconclusive. Rule as the data show it, unless noted: active = inhibition above about 30%; inconclusive = no clear call, values can overlap the other calls; inactive = below that.
SMILES,Anthrax LF prot,Autofluor counter,BoNT-F LC inh,BoNT-A LC inh2
Cc1[nH]c2ccccc2c1C1(O)C(=O)N(C(C)C)c2ccccc21 (stereo not drawn),-1.3,23898*,-7.2,-1.4
Cc1ccc2c(c1N)C(=O)c1ccccc1C2=O,-0.6,4990,7.5,8.7
COC(=O)Cn1cc(C=C2C(=O)NC(=O)NC2=O)c2ccccc21,11.6,3011,42.0*,0.2
Cc1nc2c(-c3ccccc3)c(C)nn2c(C)c1CCC(=O)N1CCC2(CC1)OCCO2,?,?,61.8*,?
O=C(NC1CCCCC1)C1CCN(S(=O)(=O)c2cccs2)CC1,-2.0,3849,4.4,0.8
CCCCc1nc2ccccc2c(=O)n1-c1ccccc1O,-0.2,2493,11.2,0.2
Cc1cc(Br)ccc1OCCCCNCCO,-1.3,21727*,-9.4,-6.7
CCOc1ccc(-c2noc(CCCC(=O)NCC3CCCO3)n2)cc1OC (stereo not drawn),-0.9,5819,-2.3,2.4
CC(=O)Nc1ccc(Nc2c3c4c(cccc4n(C)c2=O)C(=O)c2ccccc2-3)cc1,-5.2,1891,-13.1,-0.3
c1ccc(-n2ncc3c(NCCCN4CCOCC4)ncnc32)cc1,-2.2,18090*,-10.3,-5.0
CCOc1cc(CNc2nn[nH]n2)ccc1OCC(=O)NC(C)(C)C,-1.4,3220,1.0,-0.3
CN1CCN(c2ccc([N+](=O)[O-])cc2C(=O)c2ccc(Br)cc2)CC1,-5.7,23704*,-3.3,-1.7
COc1cccc(N2C(=O)C(c3ccccc3)=C(c3nc4ccccc4s3)C2NC(C)=O)c1 (stereo not drawn),-0.2,21453*,3.4,?
Cc1ccc(-n2nnc3c(=O)n(Cc4ccccc4C)cnc32)cc1,-11.1,4392,-16.7,0.3
CCn1c(Cc2ccccc2)nnc1SCC(=O)Nc1cc(C)on1,-4.1,21460*,2.9,3.4
Oc1ccc(C=NNC(=S)Nc2ccccc2)nc1,-3.0,3657,-8.0,0.2
O=C(CSc1ncccn1)NCCC1=CCCCC1,0.3,5183,3.4,1.8
Cc1ccccc1OCC1CNC(=O)O1 (stereo not drawn),1.8,2006,0.0,-0.2
Cc1cc(N2CCN(S(=O)(=O)c3ccc4c(c3)OCCO4)CC2)n2ncnc2n1,-1.4,23595*,-0.2,-0.6
C=CCn1c(Cc2ccc(OC)cc2)nnc1SCC(N)=O,-6.2,22116*,2.5,2.5
CC1CSc2ccccc2NC1=S (stereo not drawn),-5.6,16476*,-2.5,-0.2
CCOc1ccccc1N1CCN(Cc2ccc(OC)c(OC)c2OC)CC1,-4.0,21368*,4.8,?
O=C(O)c1cccc(CSc2nnc(Cc3ccccc3)o2)c1,0.9,22785*,-2.3,?
COc1ccccc1Cc1noc(COc2cccc(C)c2C)n1,-1.2,16962*,-10.1,-1.8
COc1ccc2[nH]c(=O)c(C(c3nnnn3C3CCCC3)N(C)C3CCCCC3)cc2c1 (stereo not drawn),-3.1,24246*,-3.5,?
SMILES,Anthrax LF prot,Autofluor counter,BoNT-F LC inh,BoNT-A LC inh2
CCOc1ccc(Nc2ccc(N)c(S(=O)(=O)O)c2)cc1,-5.4,4077,-8.3,-0.1
CCOc1cc(S(=O)(=O)N2CCCCC2)ccc1F,-1.7,22074*,3.2,2.4
CCCCn1c(N)c(N(CC(C)C)C(=O)c2ccc(OCC3CCCO3)cc2)c(=O)[nH]c1=O (stereo not drawn),7.1,4359,9.5,-0.6
O=C1CCCC/C1=C/Nc1ccc2c(c1)OCO2,-0.3,16302*,-1.8,1.1
CCn1c(SCC(N)=O)nc2cc(S(=O)(=O)N3CCOCC3)ccc21,-0.5,3502,-1.4,0.2
CSc1ccccc1NC(=O)COC(=O)c1ccc(-n2nc(C)cc2C)cc1,-6.5,8162,4.1,2.0
Cc1cc(Nc2ccc3c(c2)OCCO3)n2ncnc2n1,-1.3,22455*,2.9,1.2
CC1CCCN(C(=O)C2c3ccccc3C(=O)N3CCc4ccccc4C23)C1 (stereo not drawn),-0.5,23724*,-5.1,-2.5
CCCSc1cc(=O)n(-c2ccccc2)nc1C(=O)O,-1.4,1895,-1.2,-0.1
CCOC(=O)c1c(NC(=O)CSc2nc3ccccc3o2)sc(C)c1C,-4.0,19163*,5.4,?
CCOc1cc(CNc2ncc(-c3ccc(OC)cc3)n2C)ccc1O,-4.4,20656*,-3.8,0.3
O=C(CSc1ccc(-c2ccc(F)cc2)nn1)NCc1ccco1,2.4,9284,-4.9,-0.6
COCCCNC(=O)CN(c1cc([N+](=O)[O-])ccc1OC)S(C)(=O)=O,-0.7,2230,0.9,0.0
O=C(NCc1ccccc1)c1cccc(OCC(=O)N2CCN(C(=O)c3ccco3)CC2)c1,3.0,20088*,1.4,?
CCn1c(Cc2ccccc2)nnc1SCC(=O)NC(C)(C)C,-4.7,11399,-8.5,-0.9
COc1cccc(CCOC(=O)c2c(-c3ccsc3)oc3c2C(OC(C)=O)CCC3)c1 (stereo not drawn),-6.1,6144,-1.1,-0.1
COc1ccc2cc(C3(C)NC(=O)N(CC(=O)NCc4ccco4)C3=O)ccc2c1 (stereo not drawn),-1.7,21910*,0.9,1.3
Cc1nn(C)c2nc(-c3cccs3)cc(C(F)(F)F)c12,-2.2,3340,2.0,0.7
O=C(OCCN1C(=O)c2ccccc2C1=O)C1CCN(S(=O)(=O)c2cccs2)CC1,-5.2,22995*,-2.2,?
COc1ccccc1C/C(N)=N/OC(=O)COc1cccc2ccccc12,-11.8,21885*,0.8,3.5
CCN(CC(=O)NCc1ccncc1)S(=O)(=O)c1ccc(OC)cc1,0.2,3570,-3.9,0.4
CCOP(=O)(OCC)c1nc(-c2ccc(Cl)cc2Cl)oc1N1CCOCC1,-3.1,4008,0.3,-0.8
CCCn1c(SCC(=O)NNC(=O)c2ccc(C)cc2)nnc1C(C)C,3.0,3518,-23.4,-4.0
CS(=O)(=O)NCCCNc1ccc(C(F)(F)F)cc1[N+](=O)[O-],-3.5,4421,-0.2,-0.7
CN(C)CCn1c(=O)n(-c2cccc(Cl)c2)c(=O)c2c3c(sc21)CCCCC3,0.5,5789,-3.9,-0.2
SMILES,Anthrax LF prot,Autofluor counter,BoNT-F LC inh,BoNT-A LC inh2
Cc1ccc(C(=O)NC(Cc2ccccc2C(F)(F)F)C(=O)O)cc1 (stereo not drawn),0.6,4015,-2.5,-0.3
Cc1ccc(NC(=O)C(C)N2C(=O)C3C4CC(C(Br)C4Br)C3C2=O)cc1 (stereo not drawn),-2.0,22632*,-2.6,-0.9
COC(=O)c1ccccc1NC(=O)CC(=O)Nc1ccccc1C(=O)OC,8.6,3791,12.6,2.4
CCCCNC(=O)CC(C(=O)N1CCc2ccccc21)n1ccnc1 (stereo not drawn),2.0,8295,3.6,-0.4
O=C(O)c1cc(NC(=O)c2cccc(F)c2)cc(NC(=O)c2cccc(F)c2)c1,-2.7,3597,-8.2,0.2
Cc1ccc(C(=O)C(OC(=O)CCC(=O)Nc2cccc(C)c2)c2ccccc2)cc1 (stereo not drawn),-4.0,5221,-3.2,-0.3
O=C(NCc1ccco1)c1ccc(CS(=O)(=O)c2cccc(C(F)(F)F)c2)o1,-10.2,22579*,-6.0,-2.3
O=C(CSc1nc2ccccc2c(=O)n1Cc1ccco1)N1CCCCCC1,-12.3,21631*,-4.1,?
CC(C)OC(=O)C(C#N)c1nc2ccccc2nc1N1CCCC1 (stereo not drawn),-2.1,3598,-0.8,6.1
O=C(Nc1ccccc1NC(=O)NC1CCCCC1)NC1CCCCC1,-2.1,16874*,-3.3,?
O=C(/C=C/c1ccc([N+](=O)[O-])cc1)NCCSc1ccccc1,-1.3,23722*,-2.6,?
CCCc1cc(=O)[nH]c(SCC(=O)NC2CCCc3ccccc32)n1 (stereo not drawn),1.2,4984,-4.0,0.0

# Screens from PubChem BioAssay.
